# Sampled rows, rich in hits. Any-hit rate of the full collection: about 21%.
# NS1 inh = qHTS Assay for Inhibitors of Influenza NS1 Protein Function; AID 2326, 2010; Potency, µM (highest dose often 46.1 µM), for the others: top-dose activity, positive = more growth; 270,000 compounds, 0.4% hits; calls by dose curve; further: potency means the concentration at half of the fitted maximal effect; actives are rising curves; nearly all actives have a fitted effect of over 50% in size
#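 Read-out: OD600 growth recovery of NS1-expressing budding yeast. Cells grown overnight at 30C in -URA glucose medium, washed, resuspended and diluted 1:100 in 2% galactose assay medium, pH 6.0. Same strain lacking NS1 served as positive control.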
# Pf growth 48h = Primary qHTS for delayed death inhibitors of the malarial parasite plastid, 48 hour incubation | 310,000 compounds, 5.9% hits | P. falciparum luciferase growth in erythrocytes, 48 h | Potency, µM (doses to about 28.7 µM), without a hit: at the top dose activity change, negative = inhibition, actives largely listed as inhibitors; further: potency means the concentration at half of the fitted maximal effect; on the % scale 0 is the no-effect control and ±100 the full control effect
#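 Here the parasites carry a stable luciferase gene and grow inside erythrocytes in Albumax-based RPMI medium with compound for one erythrocytic cycle. Activity is scored as loss of luminescent signal.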
# Shiga toxin inh = A qHTS for Small Molecule Inhibitors of Shiga Toxin; Vero cells, Shiga toxin protein synthesis inhibition reporter; inhibition, % at 38.7 µM; 290,000 compounds, 9.2% hits; AID 2315, 2010; in the data active means inhibition mostly above about 28%, no sharp cut-off; inactive means mostly below about 43%; further: 0% is about no effect
# Cycloheximide cs = Cycloheximide Counterscreen for Small Molecule Inhibitors of Shiga Toxin; 300,000 compounds, 12% hits; max response, %; cell reporter, cycloheximide protein synthesis inhibition counterscreen; in the data active means max response mostly above about 13%, no sharp cut-off; inactive means mostly below about 14%; further: read at 38.3 µM for the half of the compounds with a filed dose; 0% is about no effect
# Pf growth 96h = Primary qHTS for delayed death inhibitors of the malarial parasite plastid, 96 hour incubation. P. falciparum luciferase reporter growth, 96 h. Potency, µM (highest dose often 28.7 µM), inactives show at the top dose activity change, negative = inhibition, usual class: inhibitors. 320,000 compounds, 6.9% hits. AID 504834, 2011; further: potency means the concentration at half of the fitted maximal effect; on the % scale 0 is the no-effect control and ±100 the full control effect
#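 96 h incubation, 37 C, 5% CO2, of luciferase-reporter P. falciparum-infected RBCs (2% hematocrit, 0.05% parasitemia final) with test compounds; endpoint luminescence.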
# The depositor's hits bear a star; ? = inconclusive; . = no result given; [ ] = remark or other dose. Unless noted, the call rests on the fitted dose curve; in most records, active means well fitted inhibition curve with a large enough effect; inconclusive means small, poorly fitted or top-dose-only effect, or another doubt; inactive means no such curve, though single readings can be large or run the other way.
SMILES,NS1 inh,Pf growth 48h,Shiga toxin inh,Cycloheximide cs,Pf growth 96h
COc1ccc(-c2c(C3C4C=CCC(C)C4C(=O)N3Cc3ccccc3)ccc3ccccc23)cc1OC (stereo not drawn),.,.,20.4,6.5,.
CCS(=O)(=O)N1Cc2ccccc2CC1C(=O)NCCc1ccccc1 (stereo not drawn),1.4%,-19.2%,22.0,19.0*,6.5%
COc1ccc(-c2ccc(SCc3cccnc3)nn2)cc1OC,.,2.2%,38.6,19.1*,?
CC1CN(S(=O)(=O)c2cccc(C(=O)OCc3cc(=O)oc4cc(O)ccc34)c2)CC(C)O1 (stereo not drawn),-15.7%,?,3.4,-1.4,-17.5%
CCC(C)c1ccc(NC(=S)Nc2ccc(OC)cc2C)cc1 (stereo not drawn),21.1%,-1.7%,61.7*,30.0*,?
COc1ccc(CC2(C)OC(c3ccc([N+](=O)[O-])cc3)=NN2C(C)=O)cc1 (stereo not drawn),-33.1%,9.28µM*,-9.4,0.8,9.28µM*
COc1ccc(Nc2nc(N)c([N+](=O)[O-])c(NC3CCCCC3)n2)cc1,11.5%,?,-9.0,-10.0,10.4µM*
O=C(Nc1ccc(C(=O)N2CCCCC2)cc1)c1ccccc1Cl,-4.8%,4.7%,12.9,-2.2,?
COc1ccc(C(C)(C)C)cc1NC(=O)COC(=O)C1=NNC(=O)CC1,.,-8.4%,.,.,13.6%
CCOc1ccc(NC2=NC(C(=O)NCc3ccccc3)CC(=O)N2)cc1 (stereo not drawn),1.4%,31.4%,12.9,-2.4,?
COc1ccccc1-n1c(O)c(/C=N/NC(=S)Nc2ccccc2)c(=O)[nH]c1=S,9.4%,47.7%,31.8,21.6*,11.1%
O=C(CCCn1c(=O)c2ccccc2n(Cc2cccc(F)c2)c1=O)NC1CCN(Cc2ccccc2)CC1,.,6.57µM*,12.2,3.5,?
Cc1nn(-c2ccc(F)cc2)c(Cl)c1/C=C(\CCC(=O)O)c1nc2ccccc2s1,-9.3%,0.6%,-10.7,-4.2,0.5%
Cn1ncc([N+](=O)[O-])c1C(=O)Nc1ccc(C2CCCCC2)cc1,.,12.2%,59.0,26.1*,?
CCCC(=O)NC(c1ccccc1Cl)c1ccc2cccnc2c1O (stereo not drawn),-82.1%,?,6.8,1.4,?
O=C(O)c1cccc(N2C(=O)/C(=C/c3ccc([N+](=O)[O-])cc3)C=C2c2ccccc2)c1,.,-66.2%,38.1*,22.6*,?
Cc1nc2ccc(NC(=O)c3sccc3C)cc2s1,-101.3%,89.5%,63.7*,64.4*,169.9%
N#Cc1nc(-c2ccccc2)oc1NCCCn1ccnc1,-1.8%,?,70.2,16.4*,?
C=CCOc1ccc(Br)cc1/C=N/O,-77.8%,.,-31.5,-6.2,26.0%
COc1ccc(OC)c(-c2cc(C(=O)N3CCN(c4ncccn4)CC3)c3ccccc3n2)c1,-8.8%,?,11.9,-2.8,?
C/C(=N\OCc1nc2ccccc2c(=O)n1/N=C/c1cc([N+](=O)[O-])ccc1O)c1ccccc1,-5.6%,?,45.5*,18.1*,?
CSc1nnc(-c2ccco2)c(-c2ccco2)n1,9.2%,-28.9%,21.0,15.9,-2.8%
CCc1ccccc1N(C(=O)c1ccco1)C(C(=O)NC1CCCC1)c1cccnc1 (stereo not drawn),7.6%,?,6.9,-3.6,-21.6%
Cc1ccc(C(=O)OC2OC(=O)C(Cl)=C2N2CCOCC2)cc1 (stereo not drawn),-2.9%,3.4%,-7.0,-1.6,42.4%
COc1ccc(CN2CCC(Cc3ccccc3)CC2)c(C)c1C,-10.9%,?,-5.2,-2.6,?
SMILES,NS1 inh,Pf growth 48h,Shiga toxin inh,Cycloheximide cs,Pf growth 96h
O=C(Cc1ccccc1)NCC(=O)OCc1cccc([N+](=O)[O-])c1,-5.4%,7.2%,-7.1,-1.0,10.0%
Cc1nc(C)c(-c2csc(Nc3ccccn3)n2)s1,-83.9%,247.1%,112.4*,48.8*,-8.7%
CN(c1ccc(C(=O)Nc2ccc3c(c2)OCCO3)cc1)S(C)(=O)=O,0.1%,.,58.5*,30.9*,179.5%
N/C(Cc1ccc(Cl)cc1Cl)=N\OC(=O)c1ccccc1F,.,35.3%,74.6*,53.3*,0.0%
COCCn1c(SC(C)C(=O)Nc2ncc(Cl)cc2Cl)nc2ccccc21 (stereo not drawn),-3.3%,?,-6.6,-9.8,.
CCc1ccc(OCC2c3cc(OC)c(OC)cc3CCN2C(=S)NC)cc1 (stereo not drawn),.,?,-5.1,-2.0,?
CC(C)N(Cc1nc(-c2ccccc2)no1)C(=O)C(C)(C)C,-13.8%,36.9%,7.6,10.2,.
CC(SC1=NCCN1S(C)(=O)=O)c1ccccc1 (stereo not drawn),-5.1%,0.6%,5.6,-0.8,1.9%
CC(=O)c1c(C)[nH]c(C(=O)COc2cc(C)ccc2C(C)C)c1C,1.3%,.,21.1,3.2,4.65µM*
O=C(Nc1ccc(F)cc1F)N1CCCN(c2ccc([N+](=O)[O-])cn2)CC1,5.7%,?,14.5,-1.6,?
Cc1nn(-c2ccccc2)c(C)c1/C=N/NC(=O)c1cnccn1,-0.7%,27.5%,40.2,15.8*,22.8%
CC1=C(C(=O)Nc2ccc(C)cc2C)C(c2ccc(C)o2)NC(=S)N1 (stereo not drawn),19.8%,-2.2%,-21.4,0.7,0.8%
CC(Sc1nnc2ccccn12)C(=O)NCc1ccc2c(c1)OCO2 (stereo not drawn),.,?,-9.6,-3.9,-2.2%
CCCc1c(C(=O)N/N=C/c2ccccc2C(F)(F)F)nnn1-c1nonc1N,-4.2%,?,-7.0,-1.9,?
Clc1cccc2sc(N3CCN(c4ccccc4)CC3)nc12,-41.8%,48.7%,18.9,16.8,-0.9%
COc1ccc(COC(=O)c2c(C)nn(-c3ccccc3)c2Cl)cc1,-6.1%,-0.1%,39.5*,22.3*,1.3%
Cc1ccc(C(=O)O)cc1-n1c(C)cc(C=O)c1C,3.8%,18.3%,-15.5,-2.6,19.9%
Cc1cc(N=Cc2c(CO)cnc(C)c2O)c(N=Cc2c(CO)cnc(C)c2O)cc1C.[Zn],-2.8%,.,.,.,.
COC(=O)c1ccc(NC(=O)CN2CCN(c3ccccc3C)CC2)cc1,-29.0%,16.0%,-5.1,-1.2,9.28µM*
COc1ccc(OCC(=O)Nc2ccc3c(c2)CCC3)cc1,.,25.6%,.,.,-9.4%
O=C(O)C1C2C=CC(C2)C1C(=O)OCc1ccccc1 (stereo not drawn),7.9%,-9.3%,-8.5,-2.6,9.28µM*
Cc1c(-c2ccncc2)oc2ccc(Br)cc2c1=O,1.5%,9.28µM*,27.1,7.6,?
C[N+]1(CC(COCc2ccccc2)OC(=O)Cc2ccccc2)CCOCC1 (stereo not drawn),-3.4%,13.1µM*,-1.8,-4.8,?
COc1ccc(NC(=O)Cn2cc(S(=O)(=O)N3CCN(c4ccccc4F)CC3)c3ccccc3c2=O)cc1Cl,.,.,18.9,17.0,.

# Source: PubChem BioAssay
